Laboratory results from PubChem BioAssay (Tox21).
Values joined by “and” are separate entries in the source; they are usually repeats but may differ in a detail not shown here. Equal values may be shown once. Inconclusive results are not listed. Where a structure was tested more than once in an assay, its records may differ in their call. Active and inactive are the calls of the source. Unless noted, the call rests on the fitted dose curve; in most records, active means well fitted curve in the direction sought with a large enough effect in the repeat runs; inconclusive means weak or mixed curves; inactive means no such curve, though single readings can be large; an effect the other way counts as inactive or inconclusive.

Key:
[1] = qHTS assay to identify small molecule agonists of the estrogen receptor beta (ER-beta) signaling pathway - cell viability counter screen (AID 1259380); further: nearly all actives have a fitted effect of over 30% in size; further: potency means the concentration at half of the fitted maximal effect
Summary of the method: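 ER-beta-UAS-bla HEK293T cells in medium with 2% charcoal-stripped FBS were preincubated 6 hr at 37C, dosed with compound in DMSO for 16 hr, then after the bla read, CellTiter-Glo was added for 30 min at room temperature; luminescence recorded.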

[2] = qHTS assay to identify small molecule antagonists of the estrogen receptor beta (ER-beta) signaling pathway - cell viability counter screen (AID 1259382);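 further: HEK293T cells carrying ER-beta-UAS-bla reporter stimulated with estradiol; series mostly up to about 92 µM; nearly all actives have a fitted effect of over 55% in size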
Summary of the method: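 ER-beta-UAS-bla HEK293T cells (2,000/well, 2% charcoal-stripped FBS) were pre-incubated 6 hr at 37C, then given compound plus 1nM final 17-beta-estradiol for 16 hr. Viability was read in the same wells by CellTiter-Glo luminescence after 30 min at room temperature.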

[3] = target: Estrogen receptor (Homo sapiens) (UniProt P03372); assay: qHTS assay to identify small molecule agonists of the estrogen receptor alpha (ER-alpha) signaling pathway in the presence of an antagonist (AID 1259383; calls by dose curve; further: top concentration of the series differs between compounds; nearly all actives have a fitted effect of over 15% in size)
Estrogen receptor (Homo sapiens), sequence (P03372 whole entry, looked up): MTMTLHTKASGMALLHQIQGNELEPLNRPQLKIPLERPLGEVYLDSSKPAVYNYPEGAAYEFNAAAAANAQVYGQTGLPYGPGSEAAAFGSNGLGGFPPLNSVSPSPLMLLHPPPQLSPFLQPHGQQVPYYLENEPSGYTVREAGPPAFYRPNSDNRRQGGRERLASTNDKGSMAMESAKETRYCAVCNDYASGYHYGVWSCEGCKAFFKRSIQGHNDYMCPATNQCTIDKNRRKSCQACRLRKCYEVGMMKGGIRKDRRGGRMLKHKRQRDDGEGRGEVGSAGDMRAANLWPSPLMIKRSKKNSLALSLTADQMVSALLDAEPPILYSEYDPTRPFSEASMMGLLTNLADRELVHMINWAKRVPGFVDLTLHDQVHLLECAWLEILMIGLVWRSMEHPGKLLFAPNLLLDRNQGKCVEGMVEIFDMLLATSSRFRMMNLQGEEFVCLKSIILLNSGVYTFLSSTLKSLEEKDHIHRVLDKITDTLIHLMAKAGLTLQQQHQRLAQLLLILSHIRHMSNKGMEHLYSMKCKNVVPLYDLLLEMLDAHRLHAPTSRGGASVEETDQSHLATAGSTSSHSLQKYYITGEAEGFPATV
Summary of the method: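 VM7Luc4E2 cells (endogenous full-length ER-alpha, 4×ERE-luciferase) were precultured 5 days in phenol red-free medium with 10% charcoal-stripped FBS, given 10.0nM ICI-182,780 (final), then treated with compounds at 15 concentrations for 22hr at 37C; luminescence read with ONE-Glo.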

[4] = qHTS assay to identify small molecule agonists or antagonists of the thyroid stimulating hormone receptor (TSHR) signaling pathway - wild type cell line counter screen (AID 1259384; calls by dose curve)
Summary of the method: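 Wild-type Hek293 cells, 800/well, 18 h at 37C, then compound with Ro20-1724 for 30 min RT. cAMP by HTRF (cAMP-d2/anti-cAMP cryptate), 1 h RT, fluorescence read. 15 concentrations, triplicates.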

[5] = target: Thyrotropin receptor (Homo sapiens) (UniProt P16473); assay: qHTS assay to identify small molecule antagonists of the thyroid stimulating hormone receptor (TSHR) signaling pathway (AID 1259385; calls by dose curve; further: nearly all actives have a fitted effect of over 20% in size; further: potency means the concentration at half of the fitted maximal effect)
Thyrotropin receptor (Homo sapiens), sequence (P16473 whole entry, looked up): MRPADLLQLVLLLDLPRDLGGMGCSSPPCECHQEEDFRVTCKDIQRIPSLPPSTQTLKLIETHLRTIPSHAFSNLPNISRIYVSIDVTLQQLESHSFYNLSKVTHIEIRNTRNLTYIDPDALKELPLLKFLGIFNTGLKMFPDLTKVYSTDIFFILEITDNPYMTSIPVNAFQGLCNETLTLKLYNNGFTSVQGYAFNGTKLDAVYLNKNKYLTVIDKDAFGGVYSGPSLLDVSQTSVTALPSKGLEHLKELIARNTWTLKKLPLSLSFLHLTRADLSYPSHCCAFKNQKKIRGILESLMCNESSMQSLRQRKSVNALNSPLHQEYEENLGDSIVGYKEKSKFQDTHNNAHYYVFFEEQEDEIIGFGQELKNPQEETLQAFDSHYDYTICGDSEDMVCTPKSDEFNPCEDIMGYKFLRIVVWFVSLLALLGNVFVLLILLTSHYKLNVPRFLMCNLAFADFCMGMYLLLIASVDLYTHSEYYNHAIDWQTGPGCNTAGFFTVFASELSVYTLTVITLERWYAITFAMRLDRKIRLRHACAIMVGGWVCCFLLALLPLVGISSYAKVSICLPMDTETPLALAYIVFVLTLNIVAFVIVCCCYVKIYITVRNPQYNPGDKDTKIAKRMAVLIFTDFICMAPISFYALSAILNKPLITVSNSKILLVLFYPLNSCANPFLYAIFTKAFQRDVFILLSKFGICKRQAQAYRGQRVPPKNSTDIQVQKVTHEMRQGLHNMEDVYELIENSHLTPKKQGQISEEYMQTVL
Summary of the method: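 TSHR-HEK293 cells (800/well) plated 18 h, then compounds with Ro20-1724 and TSH at 1.5 ng/mL final, 30 min at room temperature. cAMP quantified by HTRF (cAMP-d2/anti-cAMP-cryptate, 1 h); 15 concentrations in triplicate.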

[6] = qHTS assay to identify small molecule agonists of the estrogen receptor alpha (ER-alpha) signaling pathway in the presence of an antagonist - cell viability counter screen (AID 1259386);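 further: series mostly up to about 92 µM; cells exposed to compounds for 22 h at 37 °C before the viability read; nearly all actives have a fitted effect of over 30% in size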
Summary of the method: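 VM7Luc4E2 cells (endogenous full-length ER-alpha, 4×ERE-luciferase) were held 5 days in phenol red-free medium with 10% charcoal-stripped FBS, plated, then given 10.0nM ICI-182,780 and compounds at 15 concentrations for 22hr at 37C; viability read by CellTiter-Fluor fluorescence.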

[7] = target: Progesterone receptor (Homo sapiens) (UniProt P06401); assay: qHTS assay to identify small molecule agonists of the progesterone receptor (PR) signaling pathway (AID 1346784; calls by dose curve; further: nearly all actives have a fitted effect of over 30% in size)
Progesterone receptor (Homo sapiens), sequence (P06401 whole entry, looked up): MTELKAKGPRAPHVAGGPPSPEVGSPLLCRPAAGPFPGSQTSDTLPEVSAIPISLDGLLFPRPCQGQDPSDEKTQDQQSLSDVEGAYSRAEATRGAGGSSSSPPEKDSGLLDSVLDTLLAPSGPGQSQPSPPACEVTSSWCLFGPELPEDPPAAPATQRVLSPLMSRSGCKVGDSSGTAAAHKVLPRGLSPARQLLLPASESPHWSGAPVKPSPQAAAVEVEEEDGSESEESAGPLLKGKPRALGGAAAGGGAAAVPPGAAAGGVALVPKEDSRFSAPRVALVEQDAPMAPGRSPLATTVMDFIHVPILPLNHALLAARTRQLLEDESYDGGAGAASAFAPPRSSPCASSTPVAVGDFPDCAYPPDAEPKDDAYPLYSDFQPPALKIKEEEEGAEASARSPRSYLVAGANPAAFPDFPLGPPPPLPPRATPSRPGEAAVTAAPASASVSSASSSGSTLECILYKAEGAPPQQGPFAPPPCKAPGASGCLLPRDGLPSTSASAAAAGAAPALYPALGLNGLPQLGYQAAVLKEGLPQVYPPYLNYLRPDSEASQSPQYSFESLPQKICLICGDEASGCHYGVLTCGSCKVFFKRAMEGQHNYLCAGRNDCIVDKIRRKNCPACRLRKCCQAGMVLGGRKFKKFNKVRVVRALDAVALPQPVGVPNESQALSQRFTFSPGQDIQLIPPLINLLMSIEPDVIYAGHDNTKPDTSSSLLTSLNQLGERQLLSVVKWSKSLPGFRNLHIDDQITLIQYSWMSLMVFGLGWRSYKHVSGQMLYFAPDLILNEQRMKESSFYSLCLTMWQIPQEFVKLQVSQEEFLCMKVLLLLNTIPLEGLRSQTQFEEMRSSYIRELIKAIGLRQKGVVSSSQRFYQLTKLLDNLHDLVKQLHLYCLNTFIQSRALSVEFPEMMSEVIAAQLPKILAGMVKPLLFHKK
Summary of the method: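 Using charcoal-stripped serum (2%) to limit endogenous steroids, PR-UAS-bla HEK 293T cells received compounds for 16 hr at 37C after 6 hr plating; beta-lactamase FRET fluorescence was recorded following 2 hr substrate loading at room temperature.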

[8] = target: Progesterone receptor (Homo sapiens) (UniProt P06401); assay: qHTS assay to identify small molecule antagonists of the progesterone receptor (PR) signaling pathway (AID 1346795; active means well fitted inhibition curve with a large enough effect in the signal ratio in the repeat runs, not every such curve was filed as active; the % refers to the signal ratio; further: potency means the concentration at half of the fitted maximal effect)
Summary of the method: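 Inhibition of R5020-induced (1 nM final) beta-lactamase reporter signal in PR-UAS-bla HEK293T cells was scored by FRET fluorescence after overnight (16 hr) compound treatment.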

[9] = qHTS assay to identify small molecule antagonists of the progesterone receptor (PR) signaling pathway - cell viability counter screen (AID 1346798); further: series mostly up to about 92 µM; nearly all actives have a fitted effect of over 50% in size
Summary of the method: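 ATP content as viability readout: CellTiter-Glo luminescence, 30 min room temperature, in PR-UAS-bla HEK293T cells after 16 hr compound/R5020 treatment at 37C and 5% CO2.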

[10] = qHTS assay to identify small molecule agonists of the progesterone receptor (PR) signaling pathway - cell viability counter screen (AID 1346799; calls by dose curve; further: nearly all actives have a fitted effect of over 45% in size; further: potency means the concentration at half of the fitted maximal effect)
Summary of the method: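 Cytotoxicity in PR-bla HEK293T cells: 16 h compound, 37C; CellTiter-Glo added post-FRET read; luminescence after 30 min RT.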

[11] = qHTS assay to identify small molecule antagonists of the TGF-beta/Smad signaling pathway - cell viability counter screen (AID 1346824); further: nearly all actives have a fitted effect of over 50% in size
Summary of the method: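 SBE-bla HEK 293T cells, incubated overnight, then compound plus 0.25 ng/mL TGF-beta1 (stock added) for 5 hr at 37 C. Viability was read in the same wells by CellTiter-Glo luminescence after 30 min at room temperature.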

[12] = qHTS assay to identify small molecule agonists of the TGF-beta/Smad signaling pathway - cell viability counter screen (AID 1346829); further: top concentration of the series differs between compounds; nearly all actives have a fitted effect of over 45% in size
Summary of the method: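 HEK 293T SBE-bla line, 5 hr compound exposure at 37 C, multiplexed CellTiter-Glo viability read by luminescence.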

[13] = qHTS assay to identify small molecule agonists of the TGF-beta/Smad signaling pathway (AID 1346859; active means well fitted activation curve with a large enough effect in the signal ratio in the repeat runs, not every such curve was filed as active; the % refers to the signal ratio; further: series mostly up to about 77 µM)
Summary of the method: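 Stable Smad binding element-beta-lactamase HEK 293T cells; 5 hr compound exposure at 37 C under 5% CO2; 2 hr room-temperature substrate step; fluorescence excited at 405 nm, collected at 460 nm and 530 nm.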

[14] = target: Thyrotropin-releasing hormone receptor (Homo sapiens) (UniProt P34981); assay: qHTS assay to identify small molecule antagonists of the thyrotropin-releasing hormone receptor (TRHR) signaling pathway (AID 1346877; active means well fitted inhibition curve with a large enough effect in the repeat runs, not every such curve was filed as active; further: series mostly up to about 51 µM)
Thyrotropin-releasing hormone receptor (Homo sapiens), sequence (P34981 whole entry, looked up): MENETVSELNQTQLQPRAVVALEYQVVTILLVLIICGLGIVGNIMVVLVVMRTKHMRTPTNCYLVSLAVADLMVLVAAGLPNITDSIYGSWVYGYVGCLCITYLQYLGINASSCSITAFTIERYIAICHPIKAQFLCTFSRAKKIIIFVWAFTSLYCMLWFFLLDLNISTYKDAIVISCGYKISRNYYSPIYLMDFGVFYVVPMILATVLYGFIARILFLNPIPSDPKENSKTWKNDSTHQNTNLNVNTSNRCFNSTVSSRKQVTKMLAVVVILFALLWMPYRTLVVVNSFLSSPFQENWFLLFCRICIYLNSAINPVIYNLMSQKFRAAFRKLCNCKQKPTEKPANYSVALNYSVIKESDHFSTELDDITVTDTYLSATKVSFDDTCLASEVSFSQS
Summary of the method: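 TRHR-expressing HEK293 cells were seeded, cultured 18 h at 37 °C, then loaded with calcium dye for 2 h. Compounds were pre-incubated 5 min at room temperature before 1 nM TRH (final) was added, and kinetic fluorescence was recorded for 3 min.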

[15] = target: Thyrotropin-releasing hormone receptor (Homo sapiens) (UniProt P34981); assay: qHTS assay to identify small molecule agonists of the thyrotropin-releasing hormone receptor (TRHR) signaling pathway (AID 1346891; calls by dose curve; further: potency means the concentration at half of the fitted maximal effect; on activation: series mostly up to about 58 µM)
Summary of the method: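 In 1536-format, 1500 TRHR-Hek293 cells per well grew 18 h, took up calcium dye for 2 h at 37 °C, received compound, and were read kinetically; 15-point titrations, triplicates.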

[16] = Human pregnane X receptor (PXR) small molecule agonists, qHTS cell viability counter screen (AID 1346977); further: nearly all actives have a fitted effect of over 50% in size; further: potency means the concentration at half of the fitted maximal effect
Summary of the method: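 Readout is CellTiter-Fluor fluorescence from PXR-Luc HepG2 cells. Plated cells rested 5hr, then were treated with compounds for 24hr at 37C and 5% CO2, with reagent present during the last hour.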

[17] = Caspase-3/7 induction in HepG2 cells by small molecules, qHTS assay (AID 1346978); further: nearly all actives have a fitted effect of over 15% in size
Summary of the method: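 Wild-type HepG2 cells, 2,000/well, settled 5 hr at 37 C and 5% CO2, then compound-treated for 17 hr; caspase-3/7 activity read by luminescent Caspase-Glo 3/7 after 30 min at room temperature.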

[18] = Caspase-3/7 induction in CHO-K1 cells by small molecules, qHTS cell viability counter screen (AID 1346979); further: nearly all actives have a fitted effect of over 35% in size; further: potency means the concentration at half of the fitted maximal effect
Summary of the method: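 To flag cytotoxic compounds, treated CHO-K1 wild-type cells were given CellTiter-Fluor at 16hr and read fluorescently after 1hr at 37C; the caspase-3/7 luminescence was measured in these same wells.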

[19] = Caspase-3/7 induction in CHO-K1 cells by small molecules, qHTS assay (AID 1346980); further: nearly all actives have a fitted effect of over 15% in size
Summary of the method: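 Wild-type CHO-K1 cells exposed to compounds for 17hr at 37 C, 5% CO2. Caspase-3/7 activity then measured by Caspase-Glo 3/7 luminescence after 30min at room temperature.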

[20] = target: Androgen receptor (Homo sapiens) (UniProt P10275); assay: qHTS assay to identify small molecule agonists of the androgen receptor (AR) signaling pathway in the presence of an antagonist (AID 1259381; calls by dose curve; further: nearly all actives have a fitted effect of over 15% in size)
Androgen receptor (Homo sapiens), sequence (P10275 whole entry, looked up): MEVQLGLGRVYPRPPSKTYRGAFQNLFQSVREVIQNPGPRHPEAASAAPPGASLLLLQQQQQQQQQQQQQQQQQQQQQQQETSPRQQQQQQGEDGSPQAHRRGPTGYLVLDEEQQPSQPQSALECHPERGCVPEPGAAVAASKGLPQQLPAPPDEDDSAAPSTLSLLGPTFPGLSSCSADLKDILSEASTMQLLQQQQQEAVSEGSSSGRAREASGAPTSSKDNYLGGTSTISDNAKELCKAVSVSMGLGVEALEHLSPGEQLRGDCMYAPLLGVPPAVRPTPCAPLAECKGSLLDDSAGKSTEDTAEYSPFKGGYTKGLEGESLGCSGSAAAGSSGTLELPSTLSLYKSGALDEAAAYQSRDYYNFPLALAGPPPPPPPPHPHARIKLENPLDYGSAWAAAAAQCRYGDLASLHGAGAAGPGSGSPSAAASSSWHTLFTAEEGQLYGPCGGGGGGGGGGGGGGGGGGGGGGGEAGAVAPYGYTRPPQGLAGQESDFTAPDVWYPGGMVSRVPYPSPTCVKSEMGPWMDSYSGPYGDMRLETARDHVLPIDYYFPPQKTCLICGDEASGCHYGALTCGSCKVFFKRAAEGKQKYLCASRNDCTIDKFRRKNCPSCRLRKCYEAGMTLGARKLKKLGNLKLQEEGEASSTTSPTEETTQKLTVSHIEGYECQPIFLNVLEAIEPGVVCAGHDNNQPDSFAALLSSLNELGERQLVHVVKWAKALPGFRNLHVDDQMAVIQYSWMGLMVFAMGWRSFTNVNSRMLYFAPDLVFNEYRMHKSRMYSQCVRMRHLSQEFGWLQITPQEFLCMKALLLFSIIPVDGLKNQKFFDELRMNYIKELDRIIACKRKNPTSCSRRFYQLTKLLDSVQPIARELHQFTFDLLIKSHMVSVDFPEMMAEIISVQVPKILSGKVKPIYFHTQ
Summary of the method: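 MDA-kb2 human breast carcinoma cells carrying an MMTV-luciferase reporter (AR- and GR-responsive) were treated with compounds at 15 concentrations plus 3.0uM final nilutamide for 16hr at 37C without CO2; luminescence was read after ONE-Glo addition.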

Measured: Potency

Cc1ccccc1O
not listed: [20]
inactive: all other assays above

CCCCOC(=O)c1ccccc1C(=O)OCCCC
not listed: [8] | [14] | [15] | [18] | [20]
inactive: all other assays above

Cc1ccc([N+](=O)[O-])cc1C
not listed: [18] | [20]
inactive: all other assays above

[N-]=[N+]=[N-]
not listed: [2] | [18]
inactive: all other assays above

Cc1[nH]c(=O)n(C(C)(C)C)c(=O)c1Cl
not listed: [5] | [14] | [15]
inactive: all other assays above

CCNc1nc(NC(C)C)nc(SC)n1
not listed: [2] | [3] | [5]
inactive: all other assays above

O=c1ccc(=O)[nH][nH]1
not listed: [2] | [3] | [14] | [15] | [18]
inactive: all other assays above

CN=C=S
not listed: [18] | [20]
inactive: all other assays above

CON(C)C(=O)Nc1ccc(Cl)c(Cl)c1
not listed: [8] | [10] | [18] | [20]
inactive: all other assays above

CC(=O)C=C(C)C
not listed: [5] | [20]
inactive: all other assays above

C=C(C)CCl
not listed: [2] | [4] | [5] | [14] | [15]
inactive: all other assays above

CN(N=O)c1ccccc1
not listed: [20]
inactive: all other assays above

O=c1n(Cl)c(=O)n(Cl)c(=O)n1Cl
not listed: [20]
inactive: all other assays above

BrCCBr
not listed: [18] | [20]
inactive: all other assays above

CCC12COCN1COC2
not listed: [14] | [15] | [20]
inactive: all other assays above

c1cc2c3c(cccc3c1)CC2
not listed: [5]
inactive: all other assays above

CCCN(CCC)c1c([N+](=O)[O-])cc(C(F)(F)F)cc1[N+](=O)[O-]
not listed: [2]
inactive: all other assays above

CC(C#N)CCC#N (stereo not given)
not listed: [20]
inactive: all other assays above

O=S(=O)(c1ccc(Cl)cc1)c1cc(Cl)c(Cl)cc1Cl
active: [5] 61.1 µM | [8] 13.7 µM | [18] 54.4 µM and 68.6 µM
not listed: [10] | [20]
inactive: all other assays above

COCCl
39.8 µM (active) and inactive: [16]
not listed: [2] | [3] | [14] | [15] | [18]
inactive: all other assays above

O=C(NC(=O)c1c(F)cccc1F)Nc1cc(Cl)c(OC(F)(F)C(F)C(F)(F)F)cc1Cl (stereo not given)
not listed: [2] | [8] | [10] | [18]
inactive: all other assays above

O=c1[nH]c(=O)[nH]c(=O)[nH]1
not listed: [3]
inactive: all other assays above

C#CCN(C)[C@H](C)Cc1ccccc1
not listed: [20]
inactive: all other assays above

COC(=O)NS(=O)(=O)c1ccc(N)cc1
not listed: [14] | [15] | [18] | [20]
inactive: all other assays above

C1CN2CCN1CC2
inactive and 34.7 µM (active): [15]
not listed: [18] | [20]
inactive: all other assays above

CCOC(=O)c1ccccc1C(=O)OCC
not listed: [20]
inactive: all other assays above

CCCCN(CC)C(=O)SCCC
not listed: [2]
inactive: all other assays above

c1ccc(OP(Oc2ccccc2)Oc2ccccc2)cc1
not listed: [20]
inactive: all other assays above

CCCC1COC(Cn2cncn2)(c2ccc(Cl)cc2Cl)O1 (stereo not given)
active: [1] 61.1 µM | [8] 17.5 µM | [18] 62.3 µM and 68.6 µM
not listed: [9] | [10] | [11] | [16]
inactive: all other assays above

CC(C)C1(C)N=C(c2nc3ccccc3cc2C(=O)O)NC1=O (stereo not given)
not listed: [20]
inactive: all other assays above

NCCc1ccc(O)cc1
21.5 µM (active) and inactive: [10]
60.6 µM (active) and inactive: [1]
not listed: [18] | [20]
inactive: all other assays above

CC(Oc1ccc(Cl)cc1Cl)C(=O)O (stereo not given)
not listed: [18] | [20]
inactive: all other assays above
